Shiga inhibitor = inhibitors of Shiga toxin in Vero cells; Vero cells, Shiga toxin protein synthesis inhibition reporter; inhibition, % at 38.7 µM; 290,000 tested, 9.2% active; AID 2315; in the data active = inhibition mostly above about 28%, no sharp cut-off; inactive = mostly below about 43%
Pf growth 48h = P. falciparum growth inhibition at 48 hours (one generation) | AID 504832 | 310,000 tested, 5.9% active | P. falciparum luciferase growth in erythrocytes, 48 h | Potency, µM (series often up to 28.7 µM), most hits filed as inhibitors
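Firefly luciferase activity from engineered P. falciparum reports growth; inhibitors lower the luminescent signal. Cultures contained 2% hematocrit erythrocytes at 0.1% final parasitemia.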
Pf growth 96h = P. falciparum growth inhibition at 96 hour, primary screen for plastid delayed-death inhibitors; P. falciparum luciferase reporter growth, 96 h; Potency, µM (doses to about 28.7 µM), usual class: inhibitors; 320,000 tested, 6.9% active; AID 504834
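Parasite growth measured via integrated firefly luciferase reporter in P. falciparum. Infected erythrocytes at 2% hematocrit, 0.05% parasitemia final were treated 96 hours at 37 C under 5% CO2, and luminescence was read.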
LmPK inh = inhibitors of Leishmania mexicana pyruvate kinase; purified LmPK, Kinase-Glo ATP luminescence, 1 h; Potency, µM (highest dose often 57.5 µM), most hits filed as inhibitors; 290,000 tested, 0.37% active
Target sequence (Q27686 whole entry, looked up): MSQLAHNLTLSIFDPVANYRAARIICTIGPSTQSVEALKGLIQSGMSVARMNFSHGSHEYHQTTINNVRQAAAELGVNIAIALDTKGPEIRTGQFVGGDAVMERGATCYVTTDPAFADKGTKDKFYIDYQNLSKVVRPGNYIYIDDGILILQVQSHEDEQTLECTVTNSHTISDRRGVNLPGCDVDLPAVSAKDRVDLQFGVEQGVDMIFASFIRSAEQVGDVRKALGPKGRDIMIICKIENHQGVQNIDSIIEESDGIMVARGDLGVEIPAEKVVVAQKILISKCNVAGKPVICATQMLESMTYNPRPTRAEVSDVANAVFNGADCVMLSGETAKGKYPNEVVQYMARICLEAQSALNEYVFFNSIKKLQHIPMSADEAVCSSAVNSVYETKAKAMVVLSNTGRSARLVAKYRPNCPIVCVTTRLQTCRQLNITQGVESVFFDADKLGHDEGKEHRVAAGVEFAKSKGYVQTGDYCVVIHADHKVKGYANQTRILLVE
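In 50 mM imidazole pH 7.2 with 7 mM MgCl2, LmPK (0.1 nM) turned over PEP (0.5 mM) and ADP (0.1 mM) for 1 h at room temperature. Luciferase read-out of ATP.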
CHX counter = counter-screen for Shiga toxin inhibitors: cycloheximide protein synthesis inhibition; cell reporter, cycloheximide protein synthesis inhibition counterscreen; max response, %; 300,000 tested, 12% active; AID 2314; in the data active = max response mostly above about 13%, no sharp cut-off; inactive = mostly below about 14%; also: read at 38.3 µM for the half of the compounds with a filed dose
Each line names hits and unclear results; the compound was inactive in the other large screens. Only some compounds are listed: those with a hit (about 22% of all), similar ones and a draw of the others. Unless noted, calls follow the shape of the dose curve; as a rule, active = well fitted inhibition curve with a large enough effect; inconclusive = small, poorly fitted or top-dose-only effect, or another doubt; inactive = no such curve, though single readings can be large or run the other way.

C/C(CC(=O)Nc1ccc(Cl)cc1C(F)(F)F)=N\NC(N)=S	none
O=C(CCCCn1c(=O)c2ccccc2n(Cc2ccccc2F)c1=O)NC1CCN(Cc2ccccc2)CC1	Pf growth 48h inconclusive
Cc1ccccc1C(=O)NCCSc1ccccc1	CHX counter 32.1 (no result: Pf growth 48h)
O=CN1CCCN(Cc2nc(-c3cccc(Cl)c3)no2)CC1	CHX counter 28.3
CCOc1ccc2nc(Cl)c(/C=C/C(=O)c3ccco3)cc2c1	none (no result: Pf growth 96h)
O=C(NCC1COc2ccccc2O1)c1ccc(Cl)c(S(=O)(=O)N2CCOCC2)c1 (centres undefined)	Pf growth 48h inconclusive, Pf growth 96h 13.1µM (no result: Shiga inhibitor, LmPK inh, CHX counter)
O=C(Nc1ccc(N2CCCCC2)cc1)c1cccnc1	Shiga inhibitor 129, Pf growth 96h inconclusive, CHX counter 22
CCSc1nnc(-c2cc(Br)ccc2N)c(=O)[nH]1	none
NNC(=O)c1cc(-c2ccco2)[nH]n1	none
Cn1c(NCCCO)nc2c1c(=O)n(Cc1ccccc1F)c(=O)n2C	none
O=C(Cn1nc2ccccc2n1)N/N=C/c1ccc(F)cc1	none
CC(NC(=O)CNC(=O)c1ccccc1F)c1ccc(-n2ccnc2)cc1 (centres undefined)	none (no result: Shiga inhibitor, LmPK inh, CHX counter)
COc1ccc(CCNC(=O)CCCc2ccccc2)cc1	Pf growth 96h 10.4µM (no result: Shiga inhibitor)
COc1ccc(-c2cn(-c3ccccc3)nc2C(=O)O)cc1OC	none
CCOC(=O)c1c(C)[nH]c(C(=O)N/N=C\c2ccccc2O)c1C	Shiga inhibitor 35, Pf growth 48h inconclusive, Pf growth 96h inconclusive, CHX counter 29
CC(=O)c1ccc(N2C(=NC(=O)CCC3CCCC3)SC3CS(=O)(=O)CC32)cc1 (centres undefined)	none
Cc1oncc1-c1cn2ccccc2n1	none (no result: Pf growth 96h)
O=C1C(Cc2ccccc2)Nc2ncnc(N3CCCCC3)c2N1Cc1ccc(Cl)cc1 (centres undefined)	Pf growth 48h 12µM, Pf growth 96h 12µM (no result: Shiga inhibitor, LmPK inh, CHX counter)
COc1ccc(-c2noc(CSc3nc(N)cc(=O)[nH]3)n2)cc1	CHX counter 8.0
O=C(Nc1nc2ccc(S(=O)(=O)N3CCCC3)cc2s1)c1ccccn1	Shiga inhibitor 60, Pf growth 48h inconclusive, LmPK inh inconclusive, CHX counter 38
Cc1cc(N2CCOCC2)ccc1/C=C1/SC(=O)NC1=O	LmPK inh 16µM, CHX counter 31
CCOC(=O)C1=C(N)Oc2ccc3ccccc3c2C1c1cccnc1 (centres undefined)	Pf growth 48h inconclusive, Pf growth 96h 9.28µM
Cc1ccc2cc3cc(C(=O)NCc4ccc5c(c4)OCO5)oc3nc2c1	Pf growth 96h 3.7µM
O=C(NCCc1ccccc1)C(=O)c1c[nH]c2ccccc12	Shiga inhibitor 61, Pf growth 48h inconclusive, CHX counter 40
CCOc1ccc(NC(=O)CSc2nnc(-c3ccccc3Cl)n2Cc2ccco2)cc1	Pf growth 48h inconclusive, Pf growth 96h 0.033µM
COCC(=O)N1CCCC(C(=O)c2ccc(Oc3ccccc3)cc2)C1 (centres undefined)	none
Cc1ccc(NC(=O)C2CCN(C(=O)N3CCOc4ccccc43)CC2)cc1	Pf growth 48h inconclusive, Pf growth 96h 13.1µM
Cc1ccc(C(=O)CCNc2ccc(Br)cc2)o1	Shiga inhibitor 62, CHX counter 27
CC1CCCCC1NC(=O)CN(C)S(=O)(=O)c1ccc2c(c1)CCC(=O)N2 (centres undefined)	Pf growth 96h inconclusive
COc1ccc(CNC(=O)[C@@H](NC(=O)C2CCN(S(=O)(=O)c3ccc(C)cc3)CC2)C(C)C)cc1OC	Pf growth 96h inconclusive
CCC(CC)NC(=O)C1CC(=O)N(CCc2ccc(F)cc2)C1 (centres undefined)	none
Nc1ccc2nc(-c3cc(Cl)c(N)c(Cl)c3)[nH]c2c1	Shiga inhibitor 64, Pf growth 48h 2.9µM, Pf growth 96h inconclusive, LmPK inh 16µM, CHX counter 36
COc1ccc(Cl)cc1NC(=O)CN(C)C(C)C(=O)NCC1CCCCC1 (centres undefined)	Pf growth 96h inconclusive
Cc1ccc(C(=O)Cn2ncsc2=N)cc1	Shiga inhibitor 126.7, CHX counter 52.1
CC(C)NC(=S)NC(=O)/C=C/c1ccc(F)cc1	none
Cc1ccc(NC2=NCC(=O)N2Cc2ccc3c(c2)OCO3)c(C)c1	none
NS(=O)(=O)c1ccc(NC(=S)NC(=O)C2CCCC2)cc1	Pf growth 96h 1.9µM
Cc1cc(C)cc(NC(=S)NC(=O)C2CC2)c1	Pf growth 48h inconclusive
CC(C)(Oc1ccc(C2CCCc3ccccc32)cc1)C(=O)O (centres undefined)	none (no result: Shiga inhibitor, LmPK inh, CHX counter)
CC(Oc1ccc(C#N)cc1)C(=O)NC1CCCC1 (centres undefined)	none (no result: Shiga inhibitor, LmPK inh, CHX counter)
COc1cc2c(cc1OC)C(C)N(C(=O)CCc1c[nH]c3ccccc13)CC2 (centres undefined)	none
CCN(CC)CCNC(=O)C(=O)NCC1OCCN1C(=O)c1ccc2c(c1)OCO2 (centres undefined)	none
CCn1cc(S(=O)(=O)N2CCN(c3ccc(Cl)cc3)CC2)cn1	none
CCn1nnnc1SCC(=O)Nc1ccc2c(c1)OCO2	Shiga inhibitor 45
O=C(OCC1CC(c2ccccc2)=NO1)c1ccc(Cl)cc1 (centres undefined)	none
COc1cccc(/C=C/C(=O)c2ccc3c(c2)OCO3)c1OC	none (no result: Shiga inhibitor, LmPK inh, CHX counter)
COCCNC(=O)c1onc(CSc2nc3ccccc3[nH]2)c1C(=O)NCCOC	Pf growth 96h inconclusive
Cc1cccc(OCc2nc(-c3nonc3N)no2)c1C	Shiga inhibitor 52.7, Pf growth 96h inconclusive, CHX counter 55.8
COc1ccc(CCNC(=O)C(=O)NCC2CCCO2)cc1 (centres undefined)	Pf growth 96h 4.1µM
O=C(O)CCc1ccc(S(=O)(=O)Nc2cc(C(F)(F)F)ccc2N2CCCC2)cc1	none (no result: Shiga inhibitor, LmPK inh, CHX counter)
CCc1nnc(NS(=O)(=O)c2ccc(NC(=O)c3ccccc3)cc2)s1	Pf growth 48h inconclusive
COc1cc(-c2nnc(CSc3nnc(Nc4ccc(Oc5ccccc5)cc4)s3)o2)cc(OC)c1OC	Pf growth 48h inconclusive, Pf growth 96h inconclusive, CHX counter 15
COC(=O)Cc1c(C)c2ccc(OC(C)C)cc2oc1=O	Shiga inhibitor 96.3, CHX counter 47.8
O=C(NCc1ccccn1)c1ccc(Cl)c(S(=O)(=O)Nc2ccccc2C(=O)NCc2ccccn2)c1	Pf growth 48h 12µM, Pf growth 96h 9.3µM
CCn1cc(/C=N/NC(=O)COc2cccc3cccnc23)c2ccccc21	Pf growth 48h inconclusive, Pf growth 96h inconclusive
CCCCN(CCCC)CC(O)c1cc(Cl)cc2c1-c1ccc(Cl)cc1/C2=C/c1ccc(Cl)cc1 (centres undefined)	Pf growth 48h 0.0151µM, Pf growth 96h 0.0213µM (no result: Shiga inhibitor, LmPK inh, CHX counter)
CCOc1ccccc1NC(=O)NCc1ccccn1	none
Cc1c(C(=O)NCc2ccc3c(c2)OCO3)oc2ccc(S(=O)(=O)N3CCCC3)cc12	Pf growth 48h 11.7µM, Pf growth 96h inconclusive
O=C(CSc1nc2ccccc2c(=O)n1-c1ccc(Cl)cc1)c1ccco1	none

Source: PubChem (National Center for Advancing Translational Sciences (NCATS))
